Bioassay records (PubChem)
KCNQ2 pot – enhances the rat KCNQ2 potassium channel; AID 2239; B-score at 10 µM; 0.54% of 310,000 active; CHO-K1 KCNQ2, FluxOR thallium flux fluorescence; stronger effect = higher value; O88943;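 active means fluorescence ratio B-score at least 3 SD of library B-scores, with initial fluorescence B-score within 3 of them, cut at about 5.3 in these data; same plate scores as AID 2156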;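 further: B-score of peak minus minimum over baseline fluorescence ratio after K+ and Tl+ stimulus; positive B-score means potentiation of KCNQ2 with more thallium influx and brighter signal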
KCNQ2 inh – inhibitors of rat KCNQ2 potassium channel; B-score at 10 µM; AID 2156; O88943; 1.1% of 310,000 active; CHO-K1 KCNQ2, FluxOR thallium flux, 20 min; stronger effect = lower value;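 active means fluorescence ratio B-score at most minus 3 library SDs, with starting brightness B-score within 2 library SDs, cut at about -5.5 in these data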
Kir21 conf inh – confirmation of mouse Kir2.1 potassium channel inhibitors. 41% of 2,300 active. Kir2.1-expressing cells, FluxOR thallium flux fluorescence; stronger effect = lower value. Tl flux remaining, % of negative control (stronger effect = lower value), % at 10 µM. shares compounds with KCNQ2 pot;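 active means Primary-screen hit whose thallium flux fell at least 3 control SD below untreated wells in both duplicates, with normal baseline fluorescence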;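 further: 0% = blank wells without stimulus and 100% = stimulated no-compound controls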
HEK293 ctr – parental HEK293 activity in Kir2.1 inhibitor counter-screen | shares compounds with KCNQ2 pot | AID 2105 | parental HEK293 cells, FluxOR thallium flux fluorescence; 0% = unstimulated blank wells | 19% of 2,300 active | FluxOR signal as % of negative control (100 = no effect), % at 10 µM;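 active means dye signal at least 3 control SD above or below untreated wells in both duplicates, raw fluorescence within 3, either direction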;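 further: percent is based on the flux ratio of peak minus minimum fluorescence over baseline F0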
CHO-K1 ctr – alters thallium flux in parental CHO-K1 cells, KCNQ2 counter-screen | shares compounds with KCNQ2 pot | AID 2282 | FluxOR thallium flux fluorescence; zero = vehicle mean+3SD, 100% = vehicle-minus-blank window | 43% of 1,200 active | activity increase over 3SD of controls, % at 10 µM;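 active means signal rise of at least 3 SD above the untreated control mean, in both duplicate wells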;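 further: counter screen of KCNQ2 potentiator hits so any rise reflects channel-independent effects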
KCNQ1 sel pot – tests whether KCNQ2 potentiators also act on human KCNQ1; shares compounds with KCNQ2 pot; CHO KCNQ1 stable, FluxOR thallium flux fluorescence; beyond 3SD, as % of vehicle-control signal; activation over 3SD threshold, % at 10 µM; 28% of 1,200 active; AID 2283;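 active means fluorescence ratio rise of at least 3 SD of vehicle wells above their mean, in both replicate wells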;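 further: 0% = vehicle mean plus 3 SD and 100% = vehicle minus unstimulated blank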
KCNQ2 pot conf – confirmation of rat KCNQ2 potassium channel potentiators | shares compounds with KCNQ2 pot | CHO-KCNQ2 cells, FluxOR thallium flux fluorescence | potentiation, less the hit threshold, % at 10 µM | 68% of 1,200 active;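 active means fluorescence ratio rising 3 SD or more over the vehicle control mean in both replicates, plus primary screen hit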;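 further: peak minus minimum thallium fluorescence divided by baseline after K/Tl stimulus; 0% = vehicle mean plus 3 SD and 100% = vehicle minus unstimulated blank difference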
Kir2-1 sel – tests whether KCNQ2 potentiators also affect mouse Kir2.1; activity over 3SD threshold, % at 10 µM; HEK293 Kir2.1, FluxOR thallium flux fluorescence; AID 2345; 2% of 1,200 active; shares compounds with KCNQ2 pot;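 active means fluorescence ratio rise of at least 3 SD above the vehicle-control mean, seen in both replicates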;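 further: 0% = vehicle mean plus 3 SD and 100% = vehicle minus no-stimulus blank window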
KCNQ2 W236L pot – KCNQ2 potentiators acting on retigabine-insensitive rat KCNQ2 W236L mutant. shares compounds with KCNQ2 pot. CHO KCNQ2-W236L, automated patch clamp current. current increase over 3SD of negative controls (%), stronger effect = higher value, % at 25 µM. 10% of 940 active. AID 2558;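 active means current increase at least 3 SD of the untreated controls above them in both duplicate recordings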
* marks the source's active call; other numbers are inactive results; i = inactive; . = not tested or not shown. Rows were chosen to be rich in hits. Some 1.6% of all compounds tested hit in one or more screens of this group.

SMILES | KCNQ2 pot | KCNQ2 inh | Kir21 conf inh | HEK293 ctr | others
COc1ccc(-n2c(O)c(/C=N/NS(=O)(=O)c3cccc([N+](=O)[O-])c3)c3ccccc3c2=O)cc1OC | . | i | . | .
CC1CCN(S(=O)(=O)N2CCC(C(=O)NCc3ccc4c(c3)OCO4)CC2)CC1 | 0.08 | i | . | .
CCS(=O)(=O)NCC(c1ccco1)N1CCN(c2ccccc2F)CC1 (centres undefined) | 2.93 | i | . | .
Clc1ccc(Nc2ccc(Cl)nn2)cc1 | 6.63* | i | i | i | CHO-K1 ctr=17.0*;KCNQ1 sel pot=35.7*;KCNQ2 pot conf=13.9*;Kir2-1 sel=-32.8;KCNQ2 W236L pot=25.5%*
COc1ccc(/C=C/c2ccc3c(Br)ccc(O)c3n2)cc1 | 1.29 | i | . | .
Cc1ccc(-n2cc(CNCCc3ncc(C)[nH]3)c(-c3ccc(F)cc3)n2)cc1 | . | i | . | .
O=C(CNC(=O)c1ccc(Cl)cc1)Nc1ccc(S(=O)(=O)Nc2ncccn2)cc1 | . | i | . | .
Cc1ccc(NC(=O)C(Nc2ccccc2)c2ccccc2)cc1 (centres undefined) | . | i | . | .
c1ccc(-c2oc3ncnc(NCCCn4ccnc4)c3c2-c2ccccc2)cc1 | . | i | . | .
CCOc1ccc(NC(=O)CN(C)C(=O)CCNC(=O)c2ccccc2Cl)cc1OCC | . | i | . | .
O=C(Nc1cc(S(=O)(=O)N2CCOCC2)ccc1N1CCCC1)c1cccnc1Cl | . | i | . | .
O=C(Nc1nc(-c2ccccc2)c(-c2ccccc2)o1)c1ccc(F)cc1 | 4.25 | i | i | 150.0%*
CCn1nc(C(=O)OCc2c(C)noc2C)c2ccccc2c1=O | 8.4* | i | i | i | CHO-K1 ctr=77.2*;KCNQ1 sel pot=-22.7;KCNQ2 pot conf=-17.7;Kir2-1 sel=-42.2
O=C(c1cccc(S(=O)(=O)N2CCOCC2)c1)N1CCCCCC1 | 1.2 | i | . | .
O=c1[nH]cnc2c1sc1nc(-c3ccccc3)c3c(c12)CCCC3 | 1.54 | i | . | .
CCOC(=O)c1c(-c2ccc(C)o2)csc1NC(=S)NC(=O)N(C)C | 14.5* | i | i | 314.0%* | CHO-K1 ctr=-10.2;KCNQ1 sel pot=-18.5;KCNQ2 pot conf=33.8*;Kir2-1 sel=-8.2;KCNQ2 W236L pot=58.9%*
O=C(CSc1nnc(COc2ccc(F)cc2)o1)N1CCCCC1 | 0.66 | i | . | .
Cc1c(OCC(=O)NC(Cc2ccc(Cl)cc2)C(=O)O)ccc2c3c(c(=O)oc12)CCCC3 (centres undefined) | . | i | . | .
Cc1cccc(NC(=S)NC2CCCCCC2)c1C | 0.7 | i | . | .
CCOc1ccc(NC(=O)CCCn2nc(C)c3c(C)n(-c4ccccc4)nc3c2=O)cc1 | 0.15 | i | . | .
O=C(OCc1ccc(Cl)c(Cl)c1)c1ccccn1 | 0.22 | i | . | .
CCOc1cc(-c2noc(-c3ccncc3)n2)cc(Br)c1OC | 0.03 | i | . | .
COc1ccc2c(c1)c1ncn(CCN3CCCC3)c(=O)c1n2C | 1.2 | i | . | .
CCc1cc(-c2n[nH]c(C)c2-c2nc3ccccc3s2)c(O)cc1OCC(=O)NN | . | i | . | .
CC(C)[C@@H]1CC[C@@H](C)C[C@H]1OC(=O)C[n+]1cc(-c2ccc(Cl)cc2)n2c1CCCCC2 | . | i | 25.0%* | i
SMILES | KCNQ2 pot | KCNQ2 inh | Kir21 conf inh | HEK293 ctr | others
c1ccc(-c2ccccc2OCCOCCN2CCc3ccccc3C2)cc1 | . | i | 50.5%* | i
Cc1ccc(C)c(NC(=O)COc2cccc3c2CCN(Cc2ccccc2C)C3=O)c1 | . | i | . | .
COc1ccc(C(CNC(=O)COc2ccc(C)c(C)c2)N2CCCCC2)cc1 (centres undefined) | . | i | . | .
Nc1ncccc1OCc1ccc(Cl)c(Cl)c1 | 5.37* | i | i | i | CHO-K1 ctr=-1.9;KCNQ1 sel pot=-8.9;KCNQ2 pot conf=-10.3;Kir2-1 sel=-30.0
CC(C)Oc1ccc(C(=O)Nc2nnc(C3=COCCO3)o2)cc1 | 5.34* | i | i | i | CHO-K1 ctr=91.0*;KCNQ1 sel pot=-6.8;KCNQ2 pot conf=-1.7;Kir2-1 sel=-32.5;KCNQ2 W236L pot=i
COc1ccc(S(=O)(=O)NCCSCc2ccco2)cc1Cl | 0.75 | i | 58.0%* | i
Cc1ccc(S(=O)(=O)Oc2ccc(/C=C(/NC(=O)c3ccccc3)C(=O)NCCC(=O)O)cc2)cc1 | 0.04 | i | . | .
CC1(C)CC(=O)C(N=Nc2ccc(-c3ccccc3)cc2)=C(O)C1 | . | i | . | .
